Screening data from PubChem BioAssay.
A selection: hits, their analogues and other compounds. The true share with any hit is near 10%.
NS1 inh: inhibitors of influenza NS1 protein function; Potency, µM (titrated, usually from 46.1 µM); 0.4% of 270,000 active; AID 2326; also: actives are rising curves; nearly all actives have a fitted effect of over 50% in size
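In this qHTS, NS1 from influenza A is expressed in budding yeast, where it slows growth. Cells are switched from glucose to 2% galactose medium (pH 6.0, -URA), treated with compound, and growth recovery is read at OD600.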
SARS PLP yeast: blocks SARS-CoV papain-like protease in a yeast assay; 0.19% of 330,000 active; AID 485353; S. cerevisiae expressing SARS-CoV PLpro, growth rescue; Potency, µM (doses to about 32.9 µM), actives largely listed as activators; also: nearly all actives have a fitted effect of over 55% in size
Pf growth 48h: inhibits P. falciparum growth in the first generation, 48 h; P. falciparum luciferase growth in erythrocytes, 48 h; Potency, µM (top dose mostly 28.7 µM), usual class: inhibitors; 5.9% of 310,000 active; AID 504832; active = well fitted inhibition curve with a large enough effect; inconclusive = small, poorly fitted or top-dose-only effect, or another doubt; inactive = no such curve, though single readings can be large or run the other way
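Parasite viability was followed by luminescence of a genomically integrated firefly luciferase. Cultures held 0.1% parasitemia at 2% hematocrit (final), incubated under 5% CO2 at 37 C.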
Pf growth 96h: P. falciparum growth inhibition at 96 hours; P. falciparum luciferase reporter growth, 96 h; Potency, µM (doses to about 28.7 µM), usual class: inhibitors; 6.9% of 320,000 active; active = well fitted inhibition curve with a large enough effect; inconclusive = small, poorly fitted or top-dose-only effect, or another doubt; inactive = no such curve, though single readings can be large or run the other way
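Delayed-death screen, second-generation endpoint: infected erythrocytes, 2% hematocrit, 0.05% parasitemia final; 96 hours at 37 C, 5% CO2; luciferase detection reagent; luminescence decrease equals reduced growth.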
Of the large screens only hits and unclear results are named; the others gave an inactive call. Unless noted, calls follow the shape of the full dose curve.

COC(c1ccccc1)c1c(-c2ccccc2)nn(C)c1Cl (stereo not drawn)	Pf growth 48h 13µM, Pf growth 96h 12µM
Cc1c(N(C)S(=O)(=O)c2cccc(C(=O)NC(C)C)c2)c(=O)n(-c2ccccc2)n1C	Pf growth 96h 12µM
Cc1cccc(NC(=O)c2ccc(C3SCC(=O)N3CCc3ccccc3)cc2)c1 (stereo not drawn)	Pf growth 48h inconclusive
COc1ccc(/C=C2\SC(N3CCc4ccccc4C3)=NC2=O)cc1	Pf growth 48h inconclusive, Pf growth 96h inconclusive
COc1ccc(C(=O)OCC(=O)c2c[nH]c3ccccc23)cc1OC	Pf growth 48h 15µM, Pf growth 96h 4.7µM (no result: NS1 inh)
CCCCN1CCc2c(c3ccccc3n2Cc2ccccc2)C1	Pf growth 48h 10µM, Pf growth 96h 6.6µM
CCCCn1c(N)c(N(C)C(=O)c2ccc(Br)o2)c(=O)[nH]c1=O	none (no result: NS1 inh)
CN1CCN(S(=O)(=O)c2ccc(NC(=O)c3cccc(F)c3)cc2)CC1	none
COC(=O)c1c(NC(=O)c2ccc([N+](=O)[O-])o2)sc2c1CCN(C(C)C)C2	Pf growth 48h 15µM, Pf growth 96h inconclusive
C/C(=N\NC(=O)C1(C)CC1(Br)Br)c1ccc([N+](=O)[O-])cc1 (stereo not drawn)	Pf growth 48h inconclusive, Pf growth 96h inconclusive
CCN1CCCC1CNC(=O)c1cc([N+](=O)[O-])c(N(C)C)cc1OC (stereo not drawn)	Pf growth 96h 4.1µM
COc1ccc(N2C(=O)CSC2c2cccc(F)c2)cc1 (stereo not drawn)	none
CC1CCN(S(=O)(=O)c2ccc3c(c2)N(CC(=O)NCCCN2CCCC(C)C2)C(=O)CO3)CC1 (stereo not drawn)	Pf growth 96h 11.7µM (no result: SARS PLP yeast)
COc1ccc(NC(=O)c2cccc(OC(=S)N3CCOCC3)c2)cc1	Pf growth 48h inconclusive
O=C(N1CCOCC1)N1CCN(S(=O)(=O)N2CCCCC2)CC1	Pf growth 96h 4.15µM
COc1ccc(C(CNC(=O)CCNC(=O)c2ccccc2Cl)N2CCCC2)cc1 (stereo not drawn)	Pf growth 96h inconclusive (no result: NS1 inh)
CCOC(=O)C1=C(Nc2ccccc2)CC(C)(O)C(C(=O)OCC)C1c1ccc(Br)cc1 (stereo not drawn)	Pf growth 48h 15µM, Pf growth 96h inconclusive
O=S(=O)(NCc1cccnc1)c1ccc2c(c1)OCCO2	Pf growth 96h 13µM
COc1ccc(-c2nc(C#N)c(NCc3cccnc3)o2)cc1OC	Pf growth 48h inconclusive, Pf growth 96h 10.4µM
Cc1ccc(NC(=O)CN(C)C(=O)C2CC(=O)N(Cc3ccccc3)C2)cc1 (stereo not drawn)	none
Cc1c(NC(=O)OCCNC(=O)Nc2ccccc2)sc(=S)n1C	Pf growth 96h 4.7µM
CC1CCCN(C(=O)c2ccc3ncsc3c2)C1 (stereo not drawn)	none (no result: NS1 inh)
CCC(=O)N1CCN(c2ccc(NC(=S)NC(=O)COc3ccccc3)cc2)CC1	Pf growth 96h 15µM
CN(C)/C=C(\C(=O)c1ccccc1)c1nnnn1-c1ccccc1	none
COc1ccc(Cl)cc1Nc1nc(-c2cccnc2)cs1	Pf growth 48h inconclusive
Cc1ccc(N2CSC3=C(C#N)C(c4cccs4)CC(=O)N3C2)cc1 (stereo not drawn)	Pf growth 96h 15µM (no result: Pf growth 48h)
CCN(CC)c1nc(SCCOC(=O)Nc2ccccc2)nc(N(CC)CC)n1	Pf growth 48h inconclusive, Pf growth 96h 10µM
CC(C)NC(NC(=O)Cc1ccccc1)C(Cl)(Cl)Cl (stereo not drawn)	none
Cc1nn(C(=O)c2cccc([N+](=O)[O-])c2)c(C)c1Cl	Pf growth 96h inconclusive
O=C(c1ccco1)[C@@H]1[C@@H]2C(=O)N(c3ccc(F)cc3)C(=O)[C@@H]2[C@H]2C=Cc3ccccc3N21	NS1 inh inconclusive, Pf growth 48h inconclusive, Pf growth 96h 3.7µM
COc1ccc(N2CCN(C(=O)CC34CC5CC(CC(C5)C3)C4)CC2)c([N+](=O)[O-])c1	Pf growth 48h inconclusive, Pf growth 96h inconclusive
Cc1ccc(N(CC(=O)N2CCN(c3ccccc3F)CC2)S(=O)(=O)c2c(C)noc2C)cc1	Pf growth 48h inconclusive, Pf growth 96h 9.3µM (no result: SARS PLP yeast)
Cc1nc(SCC(=O)NCC2CCCO2)c2c3c(sc2n1)CCCC3 (stereo not drawn)	none
O=C1CCCc2[nH]c3cccc(/C(=C/c4ccccc4)c4ccccc4)c3c21	Pf growth 96h 12µM
CC1CCN(c2ccc(NC(=S)NC(=O)c3ccc(-c4cccc([N+](=O)[O-])c4)o3)cc2)CC1	Pf growth 48h 4.7µM (no result: Pf growth 96h)
COC(=O)c1c(C)nn(-c2ccc(OC(F)(F)F)cc2)c1-c1snnc1C	Pf growth 48h inconclusive, Pf growth 96h 13µM
CCN1CCN(CCCNC(=O)c2ccc3c(c2)N(Cc2ccc(C)cc2)CCS3)CC1	Pf growth 48h 16.5µM, Pf growth 96h inconclusive
CCOc1ccc(OCC)c(NC(=O)CSc2nnc(C3CC3)n2CC)c1	Pf growth 96h inconclusive
COC(=O)Nc1ccc(S(=O)(=O)NCCCCCC(=O)O)cc1	Pf growth 96h 2.9µM
O/N=C(/CN(O)/C=C1/C=CC=N1)c1cccs1	Pf growth 96h 15µM
CCOc1ccc2[nH]c(=O)c(CN(Cc3nnnn3Cc3ccco3)C3CCCCC3)cc2c1	NS1 inh inconclusive, Pf growth 48h 12µM
COc1cc(NS(=O)(=O)c2ccc(C)cc2)c2ncccc2c1	Pf growth 48h 2.3µM
CC(=O)Nc1ccc(NC(=O)c2ccc(C3SCC(=O)N3CCc3ccccc3)cc2)cc1 (stereo not drawn)	Pf growth 96h 12µM
CCCOC(=O)c1ccc(Oc2cn[nH]c2-c2ccc(OCC)cc2O)cc1	Pf growth 48h 4.7µM (no result: Pf growth 96h)
N#C/C(=C\c1cccc([N+](=O)[O-])c1)C(=O)NCc1cccnc1	Pf growth 96h 6.6µM
COc1ccc(CNC(=O)CN2C(=O)NC3(CCCc4sccc43)C2=O)cc1OC (stereo not drawn)	Pf growth 48h inconclusive, Pf growth 96h 4.15µM (no result: NS1 inh)
Cc1ccc(S(=O)(=O)NC(=O)COc2ccc(Cl)cc2Cl)cc1	none
CCOC(=O)C1=C(C)NC2=C(C(=O)CC(c3ccc(OC)c(OC)c3)C2)C1c1ccc(C)o1 (stereo not drawn)	Pf growth 48h 1.2µM, Pf growth 96h inconclusive
Cc1ccc(Cl)c(OC(=O)C2CSC3(C)CCC(=O)N23)c1 (stereo not drawn)	none (no result: NS1 inh)
C[n+]1cccc2ccc3c(c21)OC(N)=C(C#N)C3c1ccccc1 (stereo not drawn)	Pf growth 48h 3.7µM, Pf growth 96h 7.38µM
COc1cc(C(=O)N2CCN(S(=O)(=O)c3cccc(F)c3)CC2)ccc1OCC(=O)N1CCOCC1	none (no result: NS1 inh)
CC(C)OC(=O)C(C)Nc1ccc(F)c(Cl)c1 (stereo not drawn)	none
COC(=O)c1sccc1NC(=O)Nc1ccc(OC)cc1	none
COc1cc(C(=O)NC2CCN(CC(=O)NC3CCCCC3)CC2)cc(OC)c1OC	none
CN(C)c1nc(N)c([N+](=O)[O-])c(N2CCCCCC2)n1	none
